The text below walks through data of PubChem BioAssay (NCATS).

Experiment [1] has as its target Cytochrome P450 3A7 (Homo sapiens) (UniProt P24462). In words: Cytochrome P450 family 3 subfamily A member 7 (CYP3A7) small molecule antagonists: luciferase biochemical qHTS assay (AID 1963596). For activity change, negative = inhibition: % is set by controls: 0 for no effect and ±100 for the full control effect. Note: nearly all actives have a fitted effect of over 40% in size. The method in brief: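 Recombinant CYP3A7 P450-Glo luminescent assay: enzyme-proluciferin substrate mix preincubated with compound 10 min at room temperature, reaction started with NADPH regeneration system for 1 h. Luciferin detected by luminescence; ketoconazole as positive control.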

Experiment [2] in a line: Viability qHTS for spleen associated tyrosine kinase inhibitor (SYKi) drug resistant MV4-11 cells (AID 1963824). Note: nearly all actives have a fitted effect of over 35% in size. The method in brief:
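SYK inhibitor-resistant MV4-11 AML cells, 500 per well, added to predispensed compounds and incubated 72 hr at 37 C, 5% CO2. Viability measured by CellTiter-Glo luminescence after 10 min at room temperature.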

The nature of experiment [3]: Cellular viability qHTS for adrenocortical cancer (ACC) cell line SW-13 (AID 1963989).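 For activity (max response): cells grown in serum-free medium with ITS supplement; % is set by controls: 0 for no effect and ±100 for the full control effect.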 Note: nearly all actives have a fitted effect of over 65% in size. Conditions: SW-13 ACC cells viability, CellTiter-Glo, 48 h; activity (max response): hits give low values. Put shortly: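 Luminescent ATP read-out (CellTiter-Glo, 20 min at room temperature) measured metabolically competent SW-13 cells after 48 h compound treatment. Final concentrations spanned up to 46 uM; bortezomib served as positive control.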

Experiment [4] in a line: Cellular viability qHTS for adrenocortical cancer (ACC) cell line NCI-H295R (AID 1963990).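 For activity change, negative = viability loss: 0% = DMSO only wells and -100% = full killing with cytotoxic reference compound.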 Note: nearly all actives have a fitted effect of over 60% in size. Put shortly:
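IC50 and maximal efficacy derive from four-parameter logistic modelling of titration curves, with reads scaled between DMSO-only wells (0%) and doxorubicin hydrochloride (100% inhibition). Compounds spanned up to 46 uM over 48 h.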

Experiment [5] in a line: Quantitative highthroughput screen to assess conditional lethalithy of NOMO1 cells grown in RPMI1640 with untreated serum (RPMI+s) (AID 1963876).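 For Viability: 100% = DMSO wells and 0% = empty wells without cells.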 Note: nearly all actives have a fitted effect of over 35% in size. Put shortly:
(§1)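 Each medium arm—HPLM with 10% dialyzed FBS, or RPMI1640 with 5 mM glucose and 10% untreated or dialyzed FBS—was screened against an 11-point, 3-fold compound titration for 48 h at 37 °C, with CellTiter-Glo luminescence as endpoint.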

Experiment [6] is described as follows: Quantitative highthroughput screen to assess conditional lethalithy of NOMO1 cells grown in RPMI1640 with dialyzed fetal bovine serum (RPMI+ds) (AID 1963877).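 For Viability: series mostly up to about 46 µM; 100% = DMSO control wells and 0% = empty wells.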 Note: nearly all actives have a fitted effect of over 30% in size. The method in brief:
as §1

Experiment [7] in a line: Quantitative highthroughput screen to assess conditional lethalithy of NOMO1 cells grown in Human Plasma-Like Medium with dialyzed fetal bovine serum (HPLM+ds) (AID 1963878).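 For Viability: 100% = DMSO wells and 0% = empty wells on each plate.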 Note: nearly all actives have a fitted effect of over 35% in size. The method in brief:
as §1

The nature of experiment [8]: Quantitative highthroughput screen to assess conditional lethalithy of P12 Ichikawa cells grown in Human Plasma-Like Medium with dialyzed fetal bovine serum (HPLM+ds) (AID 1963879). For Viability: series mostly up to about 46 µM. Note: nearly all actives have a fitted effect of over 35% in size. Conditions: Potency: viability. Put shortly:
as §1

A short description of experiment [9]: Quantitative highthroughput screen to assess conditional lethalithy of P12 Ichikawa cells grown in RPMI1640 with dialyzed fetal bovine serum (RPMI+ds) (AID 1963880).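 For Viability: 100% = DMSO wells and 0% = empty wells on each plate.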 Note: nearly all actives have a fitted effect of over 35% in size. Conditions: Potency: P12-Ichikawa viability. Put shortly: as §1
Experiment [10] can be described thus: Quantitative highthroughput screen to assess conditional lethalithy of P12 Ichikawa cells grown in RPMI1640 with untreated serum (RPMI+s) (AID 1963881).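 For Viability: series mostly up to about 46 µM; 100% = DMSO wells and 0% = empty wells without cells.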 Note: nearly all actives have a fitted effect of over 35% in size. Conditions: Potency: viability. The method in brief:
as §1

Experiment [11] can be described thus: Quantitative highthroughput screen to assess conditional lethalithy of SEM cells grown in Human Plasma-Like Medium with dialyzed fetal bovine serum (HPLM+ds) (AID 1963882). For Viability: series mostly up to about 46 µM. Note: nearly all actives have a fitted effect of over 35% in size. Put shortly: as §1
Experiment [12] can be described thus: Quantitative highthroughput screen to assess conditional lethalithy of SEM cells grown in RPMI1640 with unreated serum (RPMI+s) (AID 1963883).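 For Viability: 100% = DMSO wells and 0% = empty wells without cells.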 Note: nearly all actives have a fitted effect of over 35% in size. The method in brief: as §1
The nature of experiment [13]: Quantitative highthroughput screen to assess conditional lethalithy of SEM cells grown in RPMI1640 with dialyzed fetal bovine serum (RPMI+ds) (AID 1963884).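 For Viability: series mostly up to about 46 µM; 100% = DMSO control wells and 0% = empty wells without cells.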 Note: nearly all actives have a fitted effect of over 35% in size. Put shortly: as §1

Molecules are shown by their SMILES. Several values for one entry are separate records, joined by “and”; a condition that tells them apart may be missing. Equal values may be shown once. Results filed as inconclusive are left out. Unmarked numbers belong to inactive results. Activity calls are given as the source filed them. Calls come from the whole dose curve; as a rule, active = well fitted curve in the direction sought with a large enough effect; inconclusive = small, poorly fitted or top-dose-only effect, or another doubt; inactive = no such curve, though single readings can be large; an effect the other way counts as inactive or inconclusive.
Potency is the fitted concentration of half-maximal effect.

Sequence of Cytochrome P450 3A7 (Homo sapiens) (P24462 whole entry, looked up): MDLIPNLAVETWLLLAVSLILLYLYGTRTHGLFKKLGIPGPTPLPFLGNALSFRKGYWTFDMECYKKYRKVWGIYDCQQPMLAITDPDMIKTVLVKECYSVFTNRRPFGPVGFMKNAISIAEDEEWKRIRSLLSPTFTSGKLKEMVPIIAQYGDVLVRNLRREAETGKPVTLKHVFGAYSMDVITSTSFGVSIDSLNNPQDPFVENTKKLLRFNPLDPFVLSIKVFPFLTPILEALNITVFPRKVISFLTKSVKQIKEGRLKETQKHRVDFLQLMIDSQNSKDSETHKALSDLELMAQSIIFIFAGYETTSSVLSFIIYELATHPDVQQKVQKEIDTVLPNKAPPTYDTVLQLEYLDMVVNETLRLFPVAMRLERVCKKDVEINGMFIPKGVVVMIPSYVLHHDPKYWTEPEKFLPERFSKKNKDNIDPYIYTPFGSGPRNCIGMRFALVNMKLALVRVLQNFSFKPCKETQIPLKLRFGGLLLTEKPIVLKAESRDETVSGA

As to `CCOc1ccccc1C(N)=O`, the Potency result in experiment [1] and in experiment [4] was “inactive” throughout. Further, in experiment [2], the Potency was 9.44 µM (active). Besides, the activity (max response) in experiment [3] was 2.11%.
With `CC[C@@H](CO)NCCN[C@@H](CC)CO`, the Potency entry in experiment [1], in experiment [2] and in experiment [4] was “inactive” throughout.
`O=C1NC(=O)[C@@]2(CCOc3ccc(F)cc32)N1`: the Potency result in [1], in experiment [2] and in experiment [4] was “inactive” in each case. Further, the activity (max response) in experiment [3] is 3.16%.
Consider `Cc1cccc(C)c1NC(=O)CN1CCCC1`, for which the Potency result in experiment [1] and in experiment [4] was “inactive” in each case. Further, in experiment [2], the Potency is 5.96 µM (active). Moreover, in [3], the activity (max response) was 3.45%.
On to `CCCCc1nc2cc(C=CC(=O)NO)ccc2n1CCN(CC)CC`, for which the Potency result in experiment [1] is “inactive”. Moreover, the Potency in experiment [5] is 4.18 µM (active); in [6], 6.62 µM (active); in experiment [7], 4.69 µM (active); in experiment [8], 2.64 µM (active); in experiment [9], 2.96 µM (active); in experiment [10], 2.96 µM (active). Further, the values for the Potency in experiment [11], in experiment [12] and in experiment [13] were 1.87 µM (active), 2.09 µM (active) and 2.09 µM (active), respectively.
Regarding `CC(=O)OC(C)C[N+](C)(C)C` (configuration not stated), the Potency entry in experiment [1], in experiment [2] and in [4] was “inactive” each time. Further, the activity (max response) in experiment [3] was -1.07%.
In the case of `CCN(CC)S(=O)(=O)c1ccc(C(=O)O)cc1`, the Potency result in experiment [1], in experiment [2] and in experiment [4] was “inactive” each time. Besides, the activity (max response) in experiment [3] was -2.24%.
Turning to `O=C(O)C(=O)Nc1cccc(-c2nn[nH]n2)c1`, the Potency entry in experiment [1], in experiment [2] and in experiment [4] was “inactive” throughout.
Regarding `NS(=O)(=O)Cc1noc2ccccc12`, the Potency result in [1], in [2] and in experiment [4] was “inactive” in each case. The activity (max response) in experiment [3] was 1.85%.
With `COc1cc(NS(=O)(=O)c2ccc(N)cc2)ncn1`, the Potency entry in [1], in experiment [2] and in [4] was “inactive” each time.
As for `N[C@@H](CSSC[C@H](N)C(=O)O)C(=O)O`, the activity change, negative = inhibition in experiment [1] is 0.172% [at 0.91 µM]. The viability, % of control in experiment [2] was 76.8% [at 0.588 µM]. Moreover, the activity (max response) in experiment [3] was 5.04%. In addition, the activity change, negative = viability loss in experiment [4] was -0.603% [at 0.587 µM].
In the case of `CCCOC(=O)c1ccc(O)cc1`, the Potency entry in experiment [1] and in experiment [4] was “inactive” each time. In addition, the Potency in [2] is 0.0863 µM (active).
Regarding `CC(=O)N(CC(O)CO)c1c(I)c(C(=O)NCC(O)CO)c(I)c(C(=O)NCC(O)CO)c1I` (configuration not stated), the Potency entry in [1], in experiment [2] and in experiment [4] was “inactive” each time. The activity (max response) in [3] was 11.9%.
Take `C[C@@H]1CCC[C@H](C)N1CCCC(O)(c1ccccc1)c1ccccn1` (some centres not stated): the Potency result in experiment [1], in [2] and in experiment [4] was “inactive” throughout.
Regarding `CC(=O)OC[C@H]1O[C@@H](n2ncc(=O)[nH]c2=O)[C@H](OC(C)=O)[C@@H]1OC(C)=O`, the Potency result in experiment [1], in experiment [2] and in experiment [4] was “inactive” in each case. Further, in experiment [3], the activity (max response) was -6.84%.
For `CNC(=O)c1c(I)c(NC(=O)CCCCC(=O)Nc2c(I)c(C(=O)O)c(I)c(C(=O)NC)c2I)c(I)c(C(=O)O)c1I`, the Potency entry in experiment [1], in experiment [2] and in experiment [4] was “inactive” in each case. Further, the activity (max response) in experiment [3] is -7.54%.
For the molecule `Cc1[nH]c(=O)c(C#N)cc1-c1ccc2nccn2c1`, the Potency result in experiment [1], in experiment [5], in [6], in experiment [7], in [8] and in experiment [9] was “inactive” each time. For the same molecule, the Potency result in [10], in experiment [11], in [12], in experiment [13] and in [4] was “inactive” in each case. In addition, the activity (max response) in experiment [3] was 11.7%.
On to `Cc1ccc(Cl)c(OCC(O)CNC(C)(C)C)c1` (configuration not stated), for which the Potency entry in experiment [1], in [2] and in [4] was “inactive” each time. The activity (max response) in experiment [3] was 1.06%.
Take `CCN(CC)CCNC(=O)c1cc(Cl)c(N)cc1OC`: the Potency result in experiment [1], in experiment [2] and in [4] was “inactive” each time. In addition, the activity (max response) in experiment [3] is -0.158%.
As for `OCCc1ccccc1`, the Potency result in experiment [1], in experiment [2] and in [4] was “inactive” in each case. Also, the activity (max response) in [3] was 10.1%.
Consider `Cc1c(C(N)=O)cc([N+](=O)[O-])cc1[N+](=O)[O-]`, for which the Potency entry in [1], in experiment [2] and in experiment [4] was “inactive” in each case. In addition, the activity (max response) in experiment [3] was -7.83%.
`CC1COc2c(N3CCN(C)CC3)c(F)cc3c(=O)c(C(=O)O)cn1c23` (configuration not stated): the Potency entry in experiment [1], in experiment [5], in experiment [6], in experiment [7], in experiment [8] and in experiment [9] was “inactive” each time. The Potency entry in experiment [10], in experiment [11], in experiment [12], in experiment [13] and in [4] was “inactive” throughout. Also, the activity (max response) in [3] was 4.41% and 9.62%.
Regarding `Nc1ncn([C@@H]2O[C@H](CO)[C@@H](O)[C@H]2O)c(=O)n1`, the Potency result in experiment [1] and in experiment [4] was “inactive” throughout. For the same molecule, the Potency in experiment [2] was 1.66 µM (active).
As for `CCCCCC(C)N` (configuration not stated), the Potency result in [1], in [2] and in [4] was “inactive” each time. Also, the activity (max response) in [3] is 17.9%.
As to `CCOC(=O)c1cccc(N)c1`, the Potency in [1] is 27.5 µM (active). The Potency entry in [2] and in experiment [4] was “inactive” throughout. The activity (max response) in experiment [3] is -1.69%.
For `Cc1c(C(=O)N2CCOc3ccc(-c4ccc(N)nc4)cc3C2)ccc(S(C)(=O)=O)c1F`, the Potency result in experiment [1] was “inactive”. Moreover, the Potency was 3.26 µM (active) in experiment [2] and 8.91 µM (active) in experiment [4].
On to `Cn1ncc(Cl)c1-c1cc(C(=O)NC(CN)Cc2ccc(F)c(F)c2)oc1Cl` (configuration not stated), for which the Potency result in [1] is “inactive”. For the same molecule, the figures for the Potency in [2], in experiment [3] and in experiment [4] were 4.68 µM (active), 28.2 µM (active) and 3.16 µM (active), respectively.
Consider `O=C(CCCl)NCc1ccccc1`, for which the Potency result in [1], in [2] and in [4] was “inactive” each time. In experiment [3], the activity (max response) is 9.65%.
